High-throughput results: PubChem BioAssay, National Center for Advancing Translational Sciences (NCATS)
VACV mCherry inh: vaccinia inhibition (mCherry reporter). Vaccinia virus mCherry reporter infection, fluorescence. hit rate 0.63% among 310,000. AID 720579. Potency, µM (doses to about 36.5 µM), for the others: at the top dose activity change, negative = inhibition, most hits filed as inhibitors; calls by dose curve; tested in A549 cells; further: potency means the concentration at half of the fitted maximal effect; nearly all actives have a fitted effect of over 35% in size
FMDV inh: antivirals against foot and mouth disease virus | hit rate 1.2% among 410,000 | Potency, µM (series often up to 57.9 µM), for the others: top-dose activity change, negative = inhibition, usual class: inhibitors | FMDV antiviral cell-based qHTS; calls by dose curve; tested in HEK293T cells; further: read-out not given here; potency means the concentration at half of the fitted maximal effect; nearly all actives have a fitted effect of over 45% in size
VACV Venus inh: inhibitors of vaccinia virus (Venus reporter); Vaccinia virus Venus reporter expression, fluorescence; Potency, µM (titrated, usually from 36.5 µM), for the others: at the highest dose activity change, negative = inhibition, usual class: inhibitors; hit rate 0.46% among 330,000; calls by dose curve; tested in A549 cells; further: potency means the concentration at half of the fitted maximal effect; nearly all actives have a fitted effect of over 30% in size
HCMV inh: inhibitors of human cytomegalovirus; HFF cells, HCMV-luciferase reporter, 72 h; stronger effect = lower value; activity change, negative = inhibition, % at 57.5 µM; hit rate 4.5% among 410,000; in the data active means activity change below about -60%; inconclusive means no clear call, values can overlap the other calls; inactive means above about -39%
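Cell-based, HFFs, 1000 cells/well, 16 h 37C; cpds in DMSO + HCMV-luc, MOI 1 PFU/cell; 72 h 37C; OneGlo luminescence after 5 min RT; norm. to buffer vs Salinomycin 10uM.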
Marburg entry inh: Marburg virus entry inhibition | Potency, µM (titrated, usually from 37.8 µM), inactives show at the highest dose activity change, negative = inhibition, most hits filed as inhibitors | Marburg virus pseudotyped entry inhibition, cell reporter | hit rate 1.8% among 300,000; calls by dose curve; tested in HEK293 cells; further: potency means the concentration at half of the fitted maximal effect
LASV entry inh: Lassa virus entry inhibition; Potency, µM (top dose mostly 37.9 µM), for the others: at the highest dose activity change, negative = inhibition, hits mostly inhibitors; Lassa virus pseudotype entry inhibition, cell reporter; hit rate 1.2% among 300,000; calls by dose curve; tested in HEK293 cells; further: potency means the concentration at half of the fitted maximal effect; nearly all actives have a fitted effect of over 50% in size
* hit, by the source's call; i = inactive; ? = inconclusive; . = not tested or not shown; [ ] = remark or other dose. A selection: hits, their analogues and other compounds. The true share with any hit is near 6.5%. On the % scale 0 is the no-effect control and ±100 the full control effect.

SMILES | VACV mCherry inh | FMDV inh | VACV Venus inh | HCMV inh | Marburg entry inh | LASV entry inh
O=C(NCCN1CCCCC1)c1cccc2c1C(=O)c1ccc(N3CCCC3)cc1S2(=O)=O | -1.4% | 13.1% | 11.9% | -65.0* | . | .
C=CCn1c(SCC(=O)N(CC)c2c(N)n(Cc3ccccc3)c(=O)[nH]c2=O)nnc1-c1ccccc1OC | . | -5.9% | . | -2.4 | . | .
COc1ccc([C@]23Cc4cc(C#N)ccc4[C@H](O2)c2c(cc(-c4ccccc4)oc2=O)O3)cc1 | . | . | . | . | 7.0%[14.2 µM] | .
COC(=O)[C@]1(C#N)[C@H](C)C(=O)N(Cc2ccccc2)[C@@H]1/C=C/c1ccccc1 | . | . | . | -9.6 | . | .
COc1ccc(C(=O)N2CCN(c3ccccn3)CC2)cc1[N+](=O)[O-] | i | -27.8% | -6.8% | -80.1* | -14.3%[46.1 µM] | -13.2%
CC(NC(=O)Nc1nnc(C(F)(F)F)s1)(C(F)(F)F)C(F)(F)F | 3.98µM* | ? | 2.51µM* | -98.0* | ? | 3.55µM*
Cc1ccc(S(=O)(=O)Nc2ccccc2F)cc1C(=O)NNC(=O)c1ccccc1O | ? | 2.3% | 3.6% | -87.2* | -19.3%[46.1 µM] | ?
CCCc1cc(=O)[nH]c(Nc2cc(Cl)cc(Cl)c2)n1 | ? | ? | ? | -105.7* | ? | ?
CC(=O)c1c(C)[nH]c(C(=O)Nc2cccc(S(=O)(=O)N(C)C)c2)c1C | -11.1% | 41.8% | -9.6% | 337.7 | 29.3%[46.1 µM] | -0.7%
Oc1ccc(C[C@H]2CNCCN2CCC23CC4CC(CC(C4)C2)C3)cc1 | -18.8% | -23.0% | ? | -32.0 | . | .
Cc1c(C(=O)Nc2ccc(F)cc2)oc2ccc(S(=O)(=O)N3CCCCCC3)cc12 | -26.5% | 28.2µM* | -29.9% | -30.7 | . | -7.0%[46.1 µM]
C#CCN(Cc1nc(N2CCOCC2)c2ccc(Cl)cc2n1)Cc1ccco1 | -8.3% | -7.2% | 6.1% | . | . | .
Cc1nnc(NC(=O)c2nc(S(=O)(=O)Cc3ccccc3)ncc2Cl)s1 | 8.1% | 5.62µM* | -1.5% | -110.0* | ? | ?
O=C(CSCC(=O)NN=Cc1ccccc1O)NN=Cc1ccccc1O | ? | 55.5% | ? | -12.9 | ? | ?
O=C(NCc1ccccc1)c1cccc(N2CCCS2(=O)=O)c1 | -2.8% | -7.8% | 0.0% | 3.0 | . | 28.8%[46.1 µM]
CC(=NNC(=S)N1CC2CCC(CC2)C1)c1ccccn1 | ? | -3.7% | ? | -99.6* | . | .
CC(=O)C[n+]1cccc2cc(Cl)ccc21 | -13.4% | . | 9.8% | . | . | .
CCc1nc2c(OCc3ccc(Cl)cc3)cccn2c1N(C)C(=O)c1ccco1 | ? | 28.2µM* | ? | -76.7* | . | .
CN(Cc1ccccc1)C(=O)c1ccc(NC(=O)Cc2cccc(NC(=O)C3CCCN(C(=O)CCc4ccccc4)C3)c2)cc1 (stereo unspecified) | -13.8% | ? | ? | -68.4* | . | .
Cc1sc2cc3c(c(C(=O)c4ccccc4)[n+]2c1C)-c1cccc2cccc-3c12 | -23.7% | 14.1µM* | -6.3% | -99.5* | 4.47µM* | ?
O=S(=O)(NCc1ccccc1)NCc1ccccc1 | -3.5% | 21.4% | -9.7% | -68.4* | ? | 6.3%[46.1 µM]
CCC1(C2CCN(Cc3c(C)[nH]c4ccccc34)CC2)NC(=O)N(Cc2ccc3c(c2)OCO3)C1=O (stereo unspecified) | -4.2% | -3.6% | -4.2% | . | . | .
CCOC(=O)CCN1C(=O)[C@H]2[C@H]3[C@H](O)[C@H](O)C/C(=N\NC(=O)OCc4ccc(OC)cc4)[C@@H]3CC[C@H]2C1=O | . | . | . | . | 11.9%[14.2 µM] | .
O=C(Nc1ccc(CN2CCCCC2)cc1)Nc1ccc(Br)cc1Cl | -2.9% | -10.5% | -26.2% | -61.7* | 10µM* | ?
CC1Sc2ccc(C(=O)N(CCc3ccccc3)Cc3ccccc3)cc2NC1=O (stereo unspecified) | i | -16.4% | ? | -18.2 | . | .
SMILES | VACV mCherry inh | FMDV inh | VACV Venus inh | HCMV inh | Marburg entry inh | LASV entry inh
COC(=O)c1ccc(OCC(=O)c2ccc(O)cc2O)cc1 | . | -7.4% | . | -61.1* | 27.7% | ?
Cc1ccc(-c2cc(-c3ccccc3Cl)c(C#N)c(N)n2)o1 | -12.7% | ? | 2.6% | -36.8 | -3.3%[46.1 µM] | -5.4%
CC(=O)OC[C@H]1O[C@H](CCO/N=C(\C)CCC(=O)OC[C@H]2O[C@H](C#Cc3ccccc3)C=C[C@@H]2Oc2ccc(C)cc2)C=C[C@@H]1OC(C)=O | . | . | . | . | 21.3%[14.2 µM] | .
O=C1C(Cl)=C(Nc2ccccc2)C(=O)c2ccccc21 | i | 39.8µM* | -1.1% | -0.2 | ? | ?
c1ccc(COc2ccc(-c3cc4nc(NCCN5CCOCC5)ccn4n3)cc2)cc1 | 1.7% | -13.5% | -15.1% | -62.5* | . | .
N#CC1=C(N)OC2=C(C(=O)CCC2)[C@@H]1CCc1ccccc1 | . | . | . | . | 10.8%[46.1 µM] | .
Cc1cc(C)c2c(N)c3cccc(C)c3nc2n1 | 10µM* | -12.5% | 10µM* | -98.9* | 3.66µM* | ?
COCCn1c(-c2ccccc2)csc1=Nc1cccnc1 | i | ? | -7.3% | -37.3 | ? | 6.4%[46.1 µM]
COc1ccc(-n2nc(C(=O)N3CCN(c4cccc(C)c4)C(C)C3)c3c4ccccc4n(C)c3c2=O)cc1 (stereo unspecified) | -13.9% | 0.0% | -4.4% | 18.1 | 2.6%[46.1 µM] | -13.0%[46.1 µM]
O=C(C1=C(O)C(=O)N(CCCN2CCOCC2)[C@H]1c1ccccn1)c1cc2ccccc2o1 | . | . | . | . | 3.2% | .
CCNc1ncc2nc(C)c(=O)n(CCOC)c2n1 | . | -8.6% | . | . | . | .
CCC1CN(CCNC(=O)c2ccc3c(c2)OCO3)Cc2cc(OC)ccc2O1 (stereo unspecified) | -13.7% | 46.6% | -6.3% | . | . | .
COc1ccc(C2C(C#N)=C(C)NC3=C2S(=O)(=O)c2ccccc23)cc1 (stereo unspecified) | . | -13.7% | . | -107.9* | -22.3% | -20.2%
CCc1ccc(-n2c(C)cc(/C=N/NC(=O)OC)c2C)cc1 | . | 9.4% | . | -84.3* | -29.3% | -4.1%
O=C(NCCOc1ccccc1)C1Nc2ccc(C(F)(F)F)cc2C2c3ccccc3CC12 (stereo unspecified) | ? | -19.4% | -28.6% | 83.5 | . | .
